# Assay outcomes deposited in PubChem BioAssay by several laboratories.
# esBAF inh: Bmi1 luciferase reporter increase in mESCs, primary screen, esBAF inhibitor project, mouse ES cells, Bmi1 luciferase knock-in, single point; 24 h; 100% = twice the neutral-well signal; reporter increase, % at 12.5 µM; 2% of 350,000 active; AID 602393, 2012; in the data active means activation above about 40%;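 further: 0% = median of the plate's neutral control wells and 100% = double that signal; a rise in the Bmi1 reporter signal indicates esBAF inhibition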
# Wnt bcat act: Wnt/beta-catenin pathway activators, primary screen, cell-based, plate reader, single point | Wnt/beta-catenin reporter cell assay, activator | activation, % at 9.35 µM | 1.2% of 300,000 active | AID 743398, 2014; in the data active means activation above about 30%, passing the limit was not always enough;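 further: 0% = neutral control wells and 100% = positive control wells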
# FXN GAA850 act: FXN promoter activators, primary screen, cell-based, luciferase luminescence, HEK293 lucGAA850. activation, % at 6 µM. AID 540364, 2011. HEK293 lucGAA850 FXN promoter luciferase reporter, 24 h; percent of 10 µM SAHA response. 0.56% of 360,000 active;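 active means activation above the average of all compounds screened plus 3 SD, cutoff fixed separately per campaign, cut at about 7.5% in these data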;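 further: 0% = DMSO wells and 100% = 10 µM SAHA wells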
# MITF TRPM1 HTS: activators of MITF-driven TRPM1 promoter reporter, primary screen, cell-based, SK-MEL-5, luciferase, single point | SK-MEL-5 TRPM1-promoter luciferase, 24 h; % of positive control, neutral wells = 0 | activation, % at 12.5 µM | 0.75% of 300,000 active;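 active means mean activation of at least 80% with every replicate also reaching 80%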;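 further: 0% = neutral control wells and 100% = parthenolide positive control wells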
# AHR act: AHR activators, primary screen, cell-based, luminescence, luciferase reporter, human. Aryl hydrocarbon receptor (Homo sapiens), P35869. AHR-responsive luciferase reporter cells. activation, % at 5 µM. 2.5% of 320,000 active. AID 2796, 2010; in the data active means activation above about 47%;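 further: 0% = vehicle wells and 100% = reference agonist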
# Target sequence (P35869 whole entry, looked up): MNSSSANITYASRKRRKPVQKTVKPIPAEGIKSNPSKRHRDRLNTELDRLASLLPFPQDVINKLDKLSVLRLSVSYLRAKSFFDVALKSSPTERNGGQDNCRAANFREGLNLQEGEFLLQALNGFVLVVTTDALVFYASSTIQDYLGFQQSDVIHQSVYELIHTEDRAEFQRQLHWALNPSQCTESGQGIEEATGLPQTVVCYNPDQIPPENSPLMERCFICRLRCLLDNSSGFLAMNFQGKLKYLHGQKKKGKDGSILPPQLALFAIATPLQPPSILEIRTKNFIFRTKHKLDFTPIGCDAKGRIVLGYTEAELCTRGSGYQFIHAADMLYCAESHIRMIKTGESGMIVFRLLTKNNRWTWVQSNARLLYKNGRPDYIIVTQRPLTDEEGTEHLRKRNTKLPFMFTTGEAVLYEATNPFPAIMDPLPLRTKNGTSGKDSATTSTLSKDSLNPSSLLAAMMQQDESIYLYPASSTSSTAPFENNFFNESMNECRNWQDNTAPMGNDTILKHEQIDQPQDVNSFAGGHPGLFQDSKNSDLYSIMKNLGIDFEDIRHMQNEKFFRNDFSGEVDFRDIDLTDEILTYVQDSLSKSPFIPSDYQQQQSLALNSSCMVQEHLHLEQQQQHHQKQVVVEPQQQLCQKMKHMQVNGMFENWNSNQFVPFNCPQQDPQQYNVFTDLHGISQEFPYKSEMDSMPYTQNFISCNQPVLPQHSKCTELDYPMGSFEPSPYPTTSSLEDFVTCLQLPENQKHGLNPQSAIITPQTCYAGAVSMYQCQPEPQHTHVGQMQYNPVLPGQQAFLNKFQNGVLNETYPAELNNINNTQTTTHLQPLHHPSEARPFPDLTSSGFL
# Starred values were filed as active, the others as inactive; ? = inconclusive; / = no result shown. Shown are actives, neighbours in structure and some others; about 4.2% of the full set was active somewhere.
SMILES,esBAF inh,Wnt bcat act,FXN GAA850 act,MITF TRPM1 HTS,AHR act
COc1ccc2nc(NC(=O)c3cccs3)sc2c1,?,48*,4,/,-7
O=C(N[C@@H]1CC[C@H](CC(=O)N2CCOCC2)O[C@@H]1CO)c1ccccn1,-8,/,/,/,/
COc1ccc2nc(-c3ccccn3)[nH]c2c1,-3,15,4,/,47*
Cc1ccc(C(=O)Oc2cccc(-n3cnnn3)c2)cc1,/,6,0,112*,1
C[C@H](CO)N1C[C@H](C)[C@@H](CN(C)Cc2ccc(C(=O)O)cc2)Oc2ccc(NC(=O)CCN3CCOCC3)cc2CC1=O,6,/,/,/,/
CCc1cc(-c2[nH]ncc2-c2ccc(OC)cc2)c(O)cc1O,1,0,0,-2,31
N#Cc1cc(-c2ccccc2)nc(N2CCNCC2)n1,/,-1,3,-18,50*
Cc1ccc(/C=N/n2c(-c3ccncc3)n[nH]c2=S)cc1,/,-11,0,14,/
COc1ccccc1NC(=O)CSc1ccc2nnc(-c3cccnc3)n2n1,4,-2,0,-4,79*
O=c1ncn(-c2cccc(Cl)c2)c2ccccc12,/,44*,-1,1,0
Cn1c(SCc2ccccc2Cl)nc2ccccc21,/,/,1,131*,-1
COc1ccc(/C(C#N)=C/c2ccccn2)cc1,32,33*,7,79,-4
Cc1ccc(SCc2cn3cccnc3n2)cc1,46*,/,2,62,1
CC(C)(C)NNC(=S)Nc1cccc(C(F)(F)F)c1,/,0,1,/,-1
C[C@H](CO)N1C[C@H](C)[C@@H](CN(C)S(=O)(=O)c2cn(C)cn2)OCCCC[C@H](C)Oc2ccc(NC(=O)C3CCCCC3)cc2C1=O,-1,/,/,/,/
CCc1ccc(NCc2nc3ccccc3c(=O)[nH]2)cc1,3,35*,5,21,43
O=C(NCCC1=CCCCC1)c1cnc2n(c1=O)CCS2,46*,13,3,0,1
C=CCNC(=S)NNC(=O)CSc1nc2ccccc2s1,/,-2,1,8,32
COc1ccccc1OCCn1cc(/C=N/NC(N)=S)c2ccccc21,2,-2,-1,2,69*
C[C@@H]1CN([C@H](C)CO)C(=O)c2cccc(NC(=O)Nc3ccc(F)cc3)c2O[C@H]1CN(C)Cc1ccncc1,1,/,/,/,/
O=c1[nH]c(Nc2nc3ccccc3o2)nc2c1CCCC2,/,25,5,-48,55*
Cc1nc(NC(=O)c2ccc3c(c2)OCO3)ccc1Br,/,-3,1,129*,14
C=CCn1c(C)csc1=Nc1ccc(C(C)=O)cc1,/,4,4,37,-3
O=C(Nc1ccc2c(c1)oc1ccc(S(=O)(=O)N3CCCC3)cc12)C1CC1,10,/,0,-5,-6
COc1cc(NC(=O)c2ccc(N3CCCC3=O)cc2)cc(OC)c1,59*,-2,6,62,0
SMILES,esBAF inh,Wnt bcat act,FXN GAA850 act,MITF TRPM1 HTS,AHR act
CSc1cccc(NC(=O)CCc2ccccc2)c1,9,0,3,6,14
O=C(C[C@H]1C=C[C@H](NC(=O)c2ccc(F)cc2)[C@@H](CO)O1)NCc1ccncn1,5,/,/,/,/
C/C=C/c1ccc([C@@H]2[C@@H](CO)N[C@@H]2CN(CC(C)C)C(=O)c2ccccn2)cc1,-6,/,/,/,/
Cc1cc(N/C=C\c2nnnn2-c2ccccc2)no1,14,7,2,30,69*
CO[C@H]1CN(C)C(=O)c2ccc(NC(=O)c3ccccc3)cc2OC[C@@H](C)N(CC2CC2)C[C@H]1C,1,/,/,/,/
Cc1ccc2nc(-c3ccc(NC(=S)NC(=O)CC(C)C)cc3)sc2c1,73*,52*,4,/,8
Cc1cccc(NC(=O)c2ccc(S(=O)(=O)N(C)C)cc2)n1,49*,/,3,11,12
Nc1ccc2c(c1)C(=O)N(c1cccc3ccccc13)C2=O,-6,0,1,/,1
O=C1C=C(Nc2ccc(O)cc2)C(=O)c2ccccc21,/,0,3,-51,33
O=C(N/N=C/c1cc([N+](=O)[O-])ccc1O)C1CC1,13,2,0,-23,12
Cn1c(/C(C#N)=C(\O)c2cccc(F)c2)nc2ccccc21,21,5,3,2,63*
CO[C@H]1CN(C)C(=O)c2ccc(NC(=O)C3CCOCC3)cc2OC[C@@H](C)N(C)C[C@H]1C,1,/,/,/,/
O=C(Nc1ccc(Cl)cc1)c1csc(COCCO)n1,53*,13,3,/,/
COc1cccc2[nH]c(=O)c(-c3ccccc3)cc12,56,21,6,105*,2
CCCNC(=O)C[C@H]1CC[C@@H]2[C@@H](COc3ccc(NC(=O)c4cccc(C(F)(F)F)c4)cc3C(=O)N2C)O1,-1,/,/,/,/
O=C(/C=C/c1ccco1)NCc1ccc2c(c1)OCO2,1,-2,3,-11,1
CCn1c(O)c(N=NC(=O)CNc2ccc(C)cc2)c2ccccc21,/,-1,0,-18,67*
COCCNC(=O)C[C@@H]1CC[C@H]2[C@@H](COC[C@H](O)CN2Cc2cccc(-c3ccncc3)c2)O1,-1,/,/,/,/
Clc1ccc(/C=N/Nc2nnc(-c3ncc[nH]3)c3ccccc23)cc1,22,/,2,6,76*
Cc1nn(-c2ccccc2)c2nc(Cl)c(C(=O)O)cc12,/,0,2,-4,0
CCc1ccc(-c2c(C)sc(NC(C)=O)c2C(N)=O)cc1,0,/,2,-1,-1
CCn1c(SC(C)C(=O)NC2CCCC2)nc2cc(S(N)(=O)=O)ccc21 (stereo not drawn),-5,48*,1,-9,10
Cc1ccc(-n2nc3ccc(NC(=O)/C=C/c4ccco4)cc3n2)cc1,/,58*,4,9,16
